# Laboratory results as given in PubChem BioAssay AID504834 (National Center for Advancing Translational Sciences (NCATS), 2011).
# Hit rate of the full screen: of about 320,000 compounds, about 22,000 (6.9%) were called active. Not shown: some 27% with an inconclusive outcome. The full list was thinned out, with actives kept by preference. A number with no mark means an inactive call. Calls follow the shape of the dose curve; as a rule, active = well fitted inhibition curve with a large enough effect; inconclusive = small, poorly fitted or top-dose-only effect, or another doubt; inactive = no such curve, though single readings can be large or run the other way.
# Assay: Primary qHTS for delayed death inhibitors of the malarial parasite plastid, 96 hour incubation
# Settings: P. falciparum luciferase reporter growth; series mostly up to 28.7 µM; activity change, negative = inhibition: at the top concentration
# Text: The goal of this screen is to discover new antimalarial compounds that act by inhibiting the development of the apicoplast in the malarial parasite Plasmodium falciparum. The biochemical processes that make this organelle essential for erythrocytic stage parasites are not well understood. However, antibiotics such as azithromycin and tetracycline, which target the apicoplast translational machinery, have a potent antimalarial effect.
# We have developed a cell-based assay that measures parasite growth based on the expression of an integrated copy of a firefly luciferase reporter. To detect small molecules that cause this "delayed death" phenotype, erythrocytes infected with the luciferase-expressing parasites were incubated with compounds for either one or two generations, corresponding to 48 and 96 hours, respectively. Compounds that inhibit parasite growth in the second generation, but not the first, should be enriched in antimalarials that target the apicoplast. Growth inhibition is detected by a decrease in luciferase activity.
# Assay Provider: David Fidock and Eric Ekland, Columbia University
# Keywords: NIH Roadmap, MLPCN, MLI, MLSMR, qHTS, NCGC, qHTS, malaria, luciferase, viability
# Four microliters of infected erythrocytes (2% hematocrit, 0.05% parasitemia final concentration) in culture medium were dispensed and the plates incubated for 96 hours at 37 C in 5% CO2. Two microliters of luciferase detection reagent was added and luminescence was detected by a ViewLux (PerkinElmer) reader.
# % is scaled to controls: 0 for no effect and ±100 for the full control effect; potency is read from the fitted curve at half-maximal effect.
SMILES,"activity change, negative = inhibition [%]",Potency
CCOc1ccc(N2CC(C(=O)NCc3ccccn3)CC2=O)cc1 (stereo unspecified),0.718,–
CCN(CC)CCOC(=O)c1cc2cc(COC)ccc2o1,127,–
CCc1ccccc1NC(=O)NCCN1CCCCC1,-5.82,–
O=C(Nc1nnc(Cc2ccc(Cl)cc2)s1)c1ccncc1,9.34,–
COC(=O)c1ccc(-n2cnc3ccccc32)nc1,0,–
CCc1ccc(-c2nn(-c3ccccc3C)cc2C(=O)N2CCN(C3CCS(=O)(=O)C3)CC2)cc1 (stereo unspecified),-29,–
CCN(CC)C(=O)c1nc[nH]c1C(=O)N(C)Cc1ccccc1,0,–
O=C(Nc1nc(-c2ccc(-c3ccccc3)cc2)cs1)c1cnccn1,58.2,–
CCc1noc(C)c1C(=O)N1CCCSC1=Nc1ccccc1OC,-9.42,–
Cn1c(=NC(=O)CSCC(=O)N2CCCCC2)sc2ccccc21,34.9,–
CC(NC(=O)CN(C)S(=O)(=O)c1ccc(F)cc1)C1CC2CCC1C2 (stereo unspecified),-25.3,–
O=C(O)c1ccc(NC(=O)c2ccc(COc3ccc(Cl)cc3)o2)cc1,-3.61,–
COCCNc1nnc(SCC(=O)NNC(=O)c2ccco2)s1,-15.4,–
NC(=O)CN1CCCC1c1ccc2c(c1)OCCO2 (stereo unspecified),37.4,–
O=C(/C=C/c1ccccc1[N+](=O)[O-])OC1CCCCC1=O (stereo unspecified),22.2,–
Cc1ccc(Cl)c(NC(=O)CN2CCN(C=O)CC2)c1,23.5,–
CCN1CCN(C(c2cccnc2)c2cc(Cl)c3cccnc3c2O)CC1 (stereo unspecified),–,10.4 µM (active)
O=C(CCNC(=O)c1ccc(Br)cc1)Nc1cccc(S(=O)(=O)N2CCCCC2)c1,5.81,–
CCc1c(C)c2ccc(OC3CCCCC3=O)cc2oc1=O (stereo unspecified),101,–
COc1ccccc1N1CCN(C(=O)c2ccc(S(=O)(=O)N3CCCCC3)cc2)CC1,0.287,–
CN(CC(=O)NC1CCCCC1)S(=O)(=O)c1cccc2cccnc12,22.2,–
C/C=C(/C)C(=O)Nc1cccc(C2=NOC3(C2)C[C@@H](C(N)=O)N(C(=O)C2(C)CC2)C3)c1 (stereo partly specified),70.1,–
CC(=O)O[C@H]1c2ccccc2-c2ccccc2[C@@H]1OC(C)=O,-23.2,–
O=C(CCn1c(=S)[nH]c2cc3c(cc2c1=O)OCO3)NCc1ccc(Cl)cc1,–,11.7 µM (active)
O=C1[C@H]2[C@@H](c3ccc(Cl)cc3)N3C(=O)N(c4cccc(F)c4)C(=O)[C@@]3(Cc3ccccc3)[C@H]2C(=O)N1C1CCCCC1,–,8.28 µM (active)
COc1ccc(-c2oc3ncn(Cc4ccco4)c(=N)c3c2-c2ccc(OC)cc2)cc1,–,6.57 µM (active)

SMILES,"activity change, negative = inhibition [%]",Potency
O=C(CCC(=O)N/N=C/c1ccc(Br)o1)N/N=C/c1ccc(Br)o1,20.1,–
COC(=O)c1cccc(NS(C)(=O)=O)c1,1.35,–
O=C(C[n+]1ccccc1)N/N=C/c1ccc(O)cc1,27.5,–
O=C(COC(=O)CNC(=O)C1CCCCC1)NCc1ccccc1,24.4,–
O=C1COc2ccc(S(=O)(=O)Nc3ccc(OC(F)(F)F)cc3)cc2N1,61.4,–
CC(C)(C)n1nnnc1C(c1ccccc1F)N1CCN(C(=O)c2ccco2)CC1 (stereo unspecified),-20.3,–
COC(=O)c1c(NC(=O)CN2CCN(S(=O)(=O)c3ccccc3[N+](=O)[O-])CC2)sc2c1CCC(C)C2 (stereo unspecified),–,9.28 µM (active)
COC(=O)c1cn(-c2ccccc2)nc1-c1cccnc1,–,7.38 µM (active)
C[N+](C)(C)CCNC(=O)c1c(O)c2c([nH]c1=O)CCCC2,0,–
COc1ccc(-c2nn3c(-c4ccccc4)nnc3s2)cc1OC,96.6,–
O=C(CNC(=O)c1ccc(Br)o1)Nc1ccccc1,–,13.1 µM (active)
N#Cc1cc([N+](=O)[O-])ccc1NCC1CCCO1 (stereo unspecified),-0.513,–
Cc1ccccc1C(=O)Nc1ccccc1NC(=O)c1ccccc1C,433,–
CCc1nn(CC(=O)N2CCN(c3cc(C)ccc3C)CC2)c(=O)c2cc3occc3n12,-0.478,–
CCCCNC(=O)N(O)C1N(/N=C/c2ccccc2O)C(=S)SC1(C)C (stereo unspecified),–,3.29 µM (active)
O=C(c1cc(COc2ccc(F)cc2F)on1)N1CCOCC1,-3.11,–
COc1cccc(-n2c(=S)sc3c(=O)n(-c4ccccc4C)c(SCC(=O)O)nc32)c1,23.6,–
O=c1[nH]c(N2CCN(Cc3ccc4c(c3)OCO4)CC2)nc2c1CCCC2,–,7.38 µM (active)
Cc1nn(CC(=O)NCC2CCCO2)c(=O)c2cc3ccccc3n12 (stereo unspecified),-29.6,–
COc1ccc([C@H]2CC(=O)C=C(c3ccc(OC(F)(F)F)cc3)C2)cc1OC,–,11.7 µM (active)
CCOc1ccc(OCC(=O)OC(C)C(=O)NC2CCCCC2C)cc1 (stereo unspecified),-9.96,–
Cc1ccc(CN2C(=O)CCC2C(=O)NCCCN2CCCCC2C)cc1 (stereo unspecified),200,–
CC(C)(C)c1ccc(C(CC(=O)O)NS(=O)(=O)Cc2ccccc2)cc1 (stereo unspecified),14.4,–
Cc1cc(-c2ccc(S(=O)(=O)N3CCc4ccccc4C3)s2)on1,40.7,–
N#Cc1ccc(-c2nc3cc(C#N)c(C#N)cc3nc2-c2ccccc2)cc1C#N,–,5.22 µM (active)
